# In publication PMC4336329 (PLoS ONE, 2015):
# Screen size: about 310,000 compounds; about 14,000 (4.5%) showed an effect of 50% or more. The effect is printed as a negative number. This is one part of a sample in which strong results are shown more often than they occur.
# Target: human ether-à-go-go-related gene (hERG) potassium channel (human, UniProt Q12809)
# Assay: primary screen, population patch clamp on CHO cells stably expressing hERG; higher = less effect of the substance
# 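Also: peak tail current of the secondary pulse compared with the same well before compound.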
# Sequence of human ether-à-go-go-related gene (hERG) potassium channel (Q12809 whole entry, looked up): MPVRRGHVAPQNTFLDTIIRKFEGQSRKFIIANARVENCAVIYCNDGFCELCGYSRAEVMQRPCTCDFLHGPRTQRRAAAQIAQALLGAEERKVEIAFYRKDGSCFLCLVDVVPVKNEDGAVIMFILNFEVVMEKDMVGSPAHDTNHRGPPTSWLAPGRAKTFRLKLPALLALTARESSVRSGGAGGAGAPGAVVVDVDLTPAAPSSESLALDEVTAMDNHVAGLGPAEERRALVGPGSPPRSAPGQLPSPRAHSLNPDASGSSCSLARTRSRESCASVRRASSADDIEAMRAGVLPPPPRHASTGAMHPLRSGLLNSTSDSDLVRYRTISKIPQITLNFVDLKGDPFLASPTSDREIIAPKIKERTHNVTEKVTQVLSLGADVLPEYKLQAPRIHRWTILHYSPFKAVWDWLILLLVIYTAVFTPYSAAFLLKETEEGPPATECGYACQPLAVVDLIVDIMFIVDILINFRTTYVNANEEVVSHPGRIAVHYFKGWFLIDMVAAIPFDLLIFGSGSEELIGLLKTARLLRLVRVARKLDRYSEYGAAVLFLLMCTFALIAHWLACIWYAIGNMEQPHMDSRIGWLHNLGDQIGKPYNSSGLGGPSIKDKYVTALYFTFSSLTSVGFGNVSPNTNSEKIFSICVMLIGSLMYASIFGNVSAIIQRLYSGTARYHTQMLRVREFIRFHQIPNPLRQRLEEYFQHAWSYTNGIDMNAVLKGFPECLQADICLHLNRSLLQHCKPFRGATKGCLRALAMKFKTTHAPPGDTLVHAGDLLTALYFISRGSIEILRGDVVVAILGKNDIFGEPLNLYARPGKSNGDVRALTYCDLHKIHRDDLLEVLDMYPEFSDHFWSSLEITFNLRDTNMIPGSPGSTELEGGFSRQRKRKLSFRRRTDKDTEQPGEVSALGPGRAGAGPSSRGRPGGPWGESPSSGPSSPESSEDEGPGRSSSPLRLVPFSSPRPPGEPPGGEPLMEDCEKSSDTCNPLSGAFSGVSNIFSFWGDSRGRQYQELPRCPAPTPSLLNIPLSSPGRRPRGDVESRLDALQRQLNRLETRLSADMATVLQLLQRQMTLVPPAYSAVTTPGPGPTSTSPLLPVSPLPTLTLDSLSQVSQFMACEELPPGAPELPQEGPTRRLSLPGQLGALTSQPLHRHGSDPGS
row,Compound,"hERG current change (%, negative = inhibition) at 10uM [%]"
1,CCOc1ccc(OCCCC(=O)NCCc2ccc(OC)cc2)cc1,25.8
2,CC(=O)N1CCN(c2nc(CC(C)C)c3c(c2C#N)CCC3)CC1,-9.82
3,Cc1cc(=O)oc2cc(OCC(=O)N3CCN(C(=O)C4COc5ccccc5O4)CC3)c(Cl)cc12 (stereo not shown),-48
4,O=C(CSc1nnc2ccc(-c3cccnc3)nn12)Nc1ccc(F)cc1,-63
5,CCN(CC)CCOC(=O)/C=C/c1ccccc1.Cl,-12.4
6,CCOc1ccc2nc(N(CCCN(C)C)C(=O)c3ccc(S(=O)(=O)N4CCCC4)cc3)sc2c1.Cl,-70.4
7,CCOC(=O)c1cnc2ccccc2c1Nc1ccc2c(c1)OCCO2,-12.3
8,COc1ccc(N2CC(C(=O)N3CCN(Cc4ccc5c(c4)OCO5)CC3)CC2=O)cc1 (stereo not shown),-19
9,Cc1cccc(C(=O)NCC(=O)N2CC=C(c3ccccc3)CC2)c1,-40.9
10,CNc1nc(Sc2ccc(C)cc2)cc(C(F)(F)F)n1,15.5
11,CN(C)c1cc(NC(=O)CN2CCCC2)c2ccccc2n1.O=C(O)C(=O)O,-10.3
12,COc1cccc(CNCc2ccccn2)c1OC,5.32
13,COc1ccc(OCC(=O)N2CCN(C(=O)c3cccc(F)c3)CC2)cc1,-7.41
14,Cc1ccnc(NC(=O)c2oc3ccccc3c2C)c1,24.7
15,CCN1CCN(C(CNS(=O)(=O)c2cccs2)c2cccnc2)CC1 (stereo not shown),-61.4
16,COc1cccc(/C=N/n2c(-c3n[nH]c4c3CCC4)n[nH]c2=S)c1OC,14.1
17,COc1ccc(-n2nc(C(=O)NCc3ccco3)c3c4ccccc4n(C)c3c2=O)cc1,18.1
18,O=C(Nc1nnc(SCc2ccc(Cl)cc2)s1)C1CCCO1 (stereo not shown),-21.9
19,Cc1cc(Cl)c(S(=O)(=O)N2CCN(c3ccccn3)CC2)cc1OCC(N)=O,17.6
20,C=CC1CN(C(=O)OCC(Cl)(Cl)Cl)C2CC3c4ccc(OC)cc4NC3C3CC1C2CO3 (stereo not shown),-7.61
21,CCOC(=O)c1c(NC(=O)CSc2nnc3c(n2)[nH]c2ccccc23)sc2c1CCN(C)C2,-6.08
22,CCOC(=O)c1c(C)[nH]c(C(=O)COC(=O)CN2C(=O)C3CCCCC3C2=O)c1C (stereo not shown),-16.8
23,O=C1c2ccccc2C(=O)C1(CO)c1ccccc1,27.7
24,Cc1ccc(NC(=O)C(C)Sc2nc(-c3ccccc3)cc(=O)[nH]2)cc1 (stereo not shown),20.8
25,CCC(CC)C(=O)Nc1nnc(S(=O)(=O)N2CCCCCC2)s1,1.54
26,CCCCCc1cc(=O)oc2c(C(CCN3CCN(c4ccccc4)CC3)c3ccc(N(C)C)cc3)c(OC)cc(OC)c12 (stereo not shown),5.51

row,Compound,"hERG current change (%, negative = inhibition) at 10uM [%]"
1,CCOC(=O)N1CCC(N2CCCC(C(=O)c3cccc(OC)c3)C2)CC1 (stereo not shown),-64.8
2,Cc1ccc(S(=O)(=O)Cc2ccc(C(=O)N3CCc4ccccc4C3)o2)cc1,-62.2
3,COc1ccc(-c2cc(-c3ccccc3)nc3ncnn23)cc1,-56.4
4,Cc1cc(NC(=O)Nc2ccc(OCc3ccccc3)cc2)n(C)n1,23.8
5,N#C/C(=N\Nc1ccc(Cl)cc1)C(=N)N1CCCCC1,-31.1
6,Cn1ncc(Cl)c1C(=O)N1CCN(c2cccc(Cl)c2)CC1,-8.7
7,O=S(=O)(NCc1ccco1)c1cccc(S(=O)(=O)N2CCCCC2)c1,-32.2
8,O=c1[nH]c(/C=C/c2cccc3ccccc23)nc2ccccc12,36.4
9,COc1ccc(-c2nc(C#N)c(NCCCN3CCOCC3)o2)cc1,-13
10,O=C(NCCNC(=O)c1ccccc1F)c1ccco1.O=C(O)C(=O)O,13.9
11,COCc1ccc([C@@H]2C[C@H]3CN(Cc4cccc(Cl)c4)C(=O)[C@]34CCCN24)o1,-31
12,COC(=O)c1c(C)oc2c1cc(NS(=O)(=O)c1ccc(C(=O)O)cc1)c1ccccc12,7.86
13,CCc1cccc(C)c1NC(=O)CSc1nc2ccc(N3C(=O)c4ccccc4C3=O)cc2s1,4.44
14,O=C(Cn1nc(C(F)F)cc1C1CC1)N1CCCC1,1.61
15,CN(C)CC/C=C1\c2cc(F)ccc2CSc2ccccc21.O=C(O)/C=C\C(=O)O,-35.4
16,C=CCn1c(COc2cccc(C)c2)nnc1SCn1nnc2ccccc2c1=O,-5.37
17,CN(CC(=O)Nc1cccc(F)c1)C(=O)C1CCN(C(=O)c2ccc(Cl)cc2)CC1,-55.5
18,CN1CCc2c(sc(NC(=O)Cc3ccccc3)c2C(N)=O)C1.Cl,-16.2
19,CCOC(=O)c1c(NC(=O)Cc2ccccc2)sc2c1CCN(C)C2.Cl,-53
20,CCN(CC)CCN(C(=O)c1ccc2c(c1)CCCC2)c1nc2ccc(C)cc2s1.Cl,10.1
21,CCOc1ccc(NC(=O)CCN2CCN(S(=O)(=O)c3ccc(F)cc3)CC2)cc1,-16.5
22,COc1ccc(OC)c(C2=NOC(C(=O)NCc3cccs3)C2)c1 (stereo not shown),-13.5
23,Cc1ccc(-c2nc(CSc3nc4ccccc4c(=O)n3C)cs2)cc1,9.52
24,CCOC(=O)c1nc(NCc2cccc(OC)c2)c2ccccc2n1,-13.5
25,O=C(O)/C=C\C(=O)O.c1ccc(Sc2ccccc2CN2CCCC2)cc1,-50.7
26,O=C(/C=C/c1cccs1)N1CCCC1,33.1
